# In PubChem BioAssay (Tox21):
# Values joined by “and” are separate entries in the source; they are usually repeats but may differ in a detail not shown here. Equal values may be shown once. Active and inactive are the calls of the source. Where a call stands in place of a potency, no number is given. Unless noted, calls follow the shape of the dose curve; as a rule, active = well fitted curve in the direction sought with a large enough effect in the repeat runs; inconclusive = weak or mixed curves; inactive = no such curve, though single readings can be large; an effect the other way counts as inactive or inconclusive.
# Tests used:
# [1] = qHTS assay to test for compound auto fluorescence at 460 nm (blue) in HEK293 cells (AID 720678)
# Procedure, shortened: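 Intrinsic compound fluorescence is recorded in live HEK293 cultures after overnight incubation at 37C, 5% CO2, using excitation 405 nm and emission 460 nm. Values are referenced to triamterene.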
# [2] = qHTS assay to test for compound auto fluorescence at 535 nm (green) in HEK293 cells (AID 720680)
# [3] = qHTS assay to test for compound auto fluorescence at 590 nm (red) in HEK293 cell free culture (AID 720683)
# Procedure, shortened: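 Tox21 10K library compounds were pinned into cell-free DMEM with 10% FBS and fluorescence was read at excitation 540 nm. Activity is expressed as Rose Bengal sodium equivalency.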
# [4] = test system: thyroid hormone receptor (rat, GH3 cells); assay: qHTS assay to identify small molecule agonists of the thyroid receptor (TR) signaling pathway (AID 743066; calls by dose curve)
# [5] = target: Glucocorticoid receptor (Homo sapiens) (UniProt P04150); assay: qHTS assay to identify small molecule antagonists of the glucocorticoid receptor (GR) signaling pathway (AID 720692; active = well fitted inhibition curve with a large enough effect in the signal ratio in the repeat runs, not every such curve was filed as active; inconclusive = weak or mixed curves, or effect the other way; inactive = no such curve, though single readings can be large or run the other way; the % refers to the signal ratio; also: potency is read from the fitted curve at half-maximal effect)
# Chain of Glucocorticoid receptor (Homo sapiens) (P04150 whole entry, looked up): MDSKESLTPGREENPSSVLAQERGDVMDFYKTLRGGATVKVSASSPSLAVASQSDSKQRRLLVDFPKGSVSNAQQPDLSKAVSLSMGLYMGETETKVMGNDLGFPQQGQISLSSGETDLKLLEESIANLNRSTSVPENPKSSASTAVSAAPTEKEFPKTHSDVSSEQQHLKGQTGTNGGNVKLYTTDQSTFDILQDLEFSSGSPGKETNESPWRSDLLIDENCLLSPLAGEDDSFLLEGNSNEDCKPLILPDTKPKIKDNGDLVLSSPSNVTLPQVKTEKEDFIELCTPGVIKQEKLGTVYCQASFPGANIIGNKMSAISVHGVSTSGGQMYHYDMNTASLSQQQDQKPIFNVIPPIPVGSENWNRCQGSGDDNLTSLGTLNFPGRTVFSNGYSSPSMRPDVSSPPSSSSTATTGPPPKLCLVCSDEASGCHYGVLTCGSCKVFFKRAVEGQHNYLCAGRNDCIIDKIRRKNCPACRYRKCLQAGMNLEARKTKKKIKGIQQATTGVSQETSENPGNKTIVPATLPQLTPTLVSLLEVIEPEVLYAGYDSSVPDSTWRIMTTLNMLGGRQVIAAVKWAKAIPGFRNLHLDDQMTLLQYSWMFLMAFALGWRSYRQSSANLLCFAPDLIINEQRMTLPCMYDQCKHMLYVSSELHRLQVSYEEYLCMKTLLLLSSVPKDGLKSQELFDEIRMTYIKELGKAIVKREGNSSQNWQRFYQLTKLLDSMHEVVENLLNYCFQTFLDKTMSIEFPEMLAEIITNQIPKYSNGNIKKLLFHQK
# Procedure, shortened: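 Dexamethasone (5 nM final) stimulated a stably integrated GRE-beta-lactamase reporter in HeLa cells during 18 h co-incubation with compounds; signal was quantified as fluorescence intensity of B/G FRET substrate after 2 h.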
# [6] = qHTS assay for small molecule disruptors of the mitochondrial membrane potential - cell viability (AID 720634; calls by dose curve;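 also: human HepG2 liver cancer cells; series mostly up to about 83 µM; nearly all actives have a fitted effect of over 20% in size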)
# Procedure, shortened: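 Measuring cytotoxicity alongside mitochondrial potential, the screen quantified ATP by luminescence in HepG2 cells after 1 hr compound incubation and a 30 min room-temperature CellTiter-Glo step.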
# [7] = target: Glucocorticoid receptor (Homo sapiens) (UniProt P04150); assay: qHTS assay to identify small molecule agonists of the glucocorticoid receptor (GR) signaling pathway (AID 720691; active = well fitted activation curve with a large enough effect in the signal ratio in the repeat runs, not every such curve was filed as active; inconclusive = weak or mixed curves, or effect the other way; inactive = no such curve, though single readings can be large or run the other way; the % refers to the signal ratio)
# Procedure, shortened: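 Reporter read-out: fluorescence intensity following 2 h room-temperature LiveBLAzer B/G FRET substrate loading. Prior step: GR-bla HeLa cells held 4 h, then treated 18 h at 37 C.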
# [8] = qHTS assay to identify small molecule antagonists of the glucocorticoid receptor (GR) signaling pathway - cell viability counter screen (AID 720693); also: nearly all actives have a fitted effect of over 55% in size; also: potency is read from the fitted curve at half-maximal effect
# [9] = qHTS assay for identifying genotoxic compounds that show differential cytotoxicity against isogenic chicken DT40 cell lines with known DNA damage response pathways - Rad54/Ku70 mutant cell line (AID 743015); also: nearly all actives have a fitted effect of over 60% in size; also: potency is read from the fitted curve at half-maximal effect
# [10] = qHTS assay to identify small molecule antagonists of the thyroid receptor (TR) signaling pathway - cell viability counter screen (AID 743064); also: nearly all actives have a fitted effect of over 50% in size; also: potency is read from the fitted curve at half-maximal effect
# Procedure, shortened: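 In-well cytotoxicity read by CellTiter-Fluor (30 min, 37 C) following 23.5 h exposure of GH3 cells bearing a TRE-luciferase sensor. Compounds were added alongside 1 nM (final) T3 to drive TR transactivation.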
# [11] = qHTS assay to identify small molecule antagonists of the thyroid receptor (TR) signaling pathway (AID 743065); also: nearly all actives have a fitted effect of over 55% in size; also: potency is read from the fitted curve at half-maximal effect
# Procedure, shortened: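 GH3.TRE-Luc rat pituitary cells carrying two TR response elements driving luciferase were plated for 4 h, given compound plus 1 nM T3 (final), and incubated 23.5 h at 37 C. ONE-Glo luminescence measured reporter inhibition; CellTiter-Fluor fluorescence tracked cytotoxicity.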
# [12] = target: Nuclear receptor subfamily 1 group I member 2 (Homo sapiens) (UniProt O75469); assay: Human pregnane X receptor (PXR) activation by small molecules, qHTS assay (AID 1346985); also: nearly all actives have a fitted effect of over 40% in size
# Procedure, shortened: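 DPX-2 cells (HepG2 co-transfected with a PXR response element and a CYP3A4-promoter luciferase construct) were seeded at 2,000 per well, rested 5 hr at 37C, then exposed to DMSO-dissolved compounds for 24 hr. Activation was read as luciferase luminescence.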
# [13] = qHTS assay for small molecule agonists of the p53 signaling pathway - cell viability (AID 651633; calls by dose curve; also: nearly all actives have a fitted effect of over 30% in size; also: potency is read from the fitted curve at half-maximal effect)
# Procedure, shortened: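 p53RE-bla cells, seeded at 4,000 per well and rested 5 h at 37 C/5% CO2, received compounds in DMSO for 16 h at 37 C. CellTiter-Glo was then added, and luminescence was read after 30 min at room temperature to gauge cytotoxicity.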
# [14] = qHTS assay for small molecule disruptors of the mitochondrial membrane potential (AID 720635); also: potency is read from the fitted curve at half-maximal effect
# Procedure, shortened: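 HepG2 cells (2,000/well) attached overnight at 37C, then took compound for 1 hr at 37C, 5% CO2. Mito-MPS dye was added for 30 min; fluorescence was read at 490/535 nm (monomers) and 540/590 nm (aggregates).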
# [15] = qHTS assay to identify small molecule antagonists of the androgen receptor (AR) signaling pathway - cell viability counter screen (AID 743033; also: nearly all actives have a fitted effect of over 45% in size)
# [16] = qHTS assay to identify small molecule antagonists of the androgen receptor (AR) signaling pathway using the MDA cell line - cell viability counter screen (AID 743041; also: nearly all actives have a fitted effect of over 45% in size; also: potency is read from the fitted curve at half-maximal effect)
# Procedure, shortened: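 Viability counter screen run alongside the AR antagonist reporter: cells seeded 5 h before compound, R1881 added, 16 h incubation at 37C without CO2, fluorescent CellTiter-Fluor signal quantified.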
# [17] = target: Estrogen receptor (Homo sapiens) (UniProt P03372); assay: qHTS assay to identify small molecule antagonists of the estrogen receptor alpha (ER-alpha) signaling pathway (AID 743069; active = well fitted curve in the direction sought with a large enough effect in the signal ratio in the repeat runs, not every such curve was filed as active; inconclusive = weak or mixed curves, or effect the other way; inactive = no such curve, though single readings can be large or run the other way; the % refers to the signal ratio)
# Chain of Estrogen receptor (Homo sapiens) (P03372 whole entry, looked up): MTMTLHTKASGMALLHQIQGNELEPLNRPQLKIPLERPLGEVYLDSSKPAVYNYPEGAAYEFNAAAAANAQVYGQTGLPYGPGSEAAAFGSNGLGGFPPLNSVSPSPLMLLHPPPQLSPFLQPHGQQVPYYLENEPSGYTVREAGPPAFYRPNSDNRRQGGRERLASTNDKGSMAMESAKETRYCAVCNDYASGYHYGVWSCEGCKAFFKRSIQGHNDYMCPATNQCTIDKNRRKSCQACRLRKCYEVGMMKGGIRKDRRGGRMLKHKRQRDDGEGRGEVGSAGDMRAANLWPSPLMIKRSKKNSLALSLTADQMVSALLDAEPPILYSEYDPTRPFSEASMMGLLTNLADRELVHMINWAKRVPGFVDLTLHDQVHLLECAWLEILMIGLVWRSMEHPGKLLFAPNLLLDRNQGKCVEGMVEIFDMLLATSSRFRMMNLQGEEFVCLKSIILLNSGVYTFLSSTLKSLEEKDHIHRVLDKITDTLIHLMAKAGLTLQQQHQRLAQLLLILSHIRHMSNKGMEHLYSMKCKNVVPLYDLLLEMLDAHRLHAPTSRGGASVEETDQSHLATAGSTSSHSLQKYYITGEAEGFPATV
# Procedure, shortened: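 Estradiol-stimulated ER-alpha-UAS-bla HEK293 cells, 18 hr compound exposure at 37C. LiveBLAzer B/G substrate, 2 hr RT, fluorescence read.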
# [18] = target: Estrogen receptor (Homo sapiens) (UniProt P03372); assay: qHTS assay to identify small molecule agonists of the estrogen receptor alpha (ER-alpha) signaling pathway (AID 743075; calls by dose curve;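 also: HEK293 GripTite cells with ER-alpha and UAS-driven beta-lactamase reporter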; also: potency is read from the fitted curve at half-maximal effect)
# [19] = target: Estrogen receptor (Homo sapiens) (UniProt P03372); assay: qHTS assay to identify small molecule agonists of the estrogen receptor alpha (ER-alpha) signaling pathway using the BG1 cell line (AID 743079); also: nearly all actives have a fitted effect of over 20% in size; also: potency is read from the fitted curve at half-maximal effect
# [20] = qHTS assay to identify small molecule antagonists of the estrogen receptor alpha (ER-alpha) signaling pathway using the BG1 cell line (AID 743080; calls by dose curve;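 also: BG1 cells stimulated with 17beta-estradiol alongside compound; nearly all actives have a fitted effect of over 25% in size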; also: potency is read from the fitted curve at half-maximal effect)
# Procedure, shortened: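 Readout is ONE-Glo luminescence, taken 30 min at room temperature after reagent addition, preceded by a CellTiter-Fluor viability read; BG1-Luc-4E2 cells had received compound and 17beta-estradiol for 21.5 h at 37 C.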
Compound,Potency [1],Potency [2],outcome [3],Potency [4],Potency [5],Potency [6],Potency [7],Potency [8],Potency [9],Potency [10],Potency [11],Potency [12],Potency [13],Potency [14],Potency [15],Potency [16],Potency [17],Potency [18],Potency [19],Potency [20]
Cc1ccc(O)cc1C,inactive,inactive,inactive,inactive,,,,,,,,,,,,,,,,
Cc1cccc(C)c1,,,,,inactive,,,,,,,,,,,,,,,
CN[C@@H]1C[C@@H](c2ccc(Cl)c(Cl)c2)c2ccccc21,,inactive,inactive,,inactive,inactive,inactive,inactive,11.9 µM (active),11.9 µM (active),11.9 µM (active),inactive,,,,,,,,
CNc1ccccc1,,,,,inactive,,,,,,,,,,,,,,,
O=C(O)/C=C/C(=O)O,inactive,inactive,inactive,inactive,inactive,inactive,inactive,inactive,inactive,inactive,inactive,,inactive,inactive,inactive,,,,,
Nc1ccc(N)c2ccccc12,,,,,24.5 µM (active),,,,,,,,,,,,,,,
O=[N+]([O-])c1ccccc1Cl,,inactive,inactive,,,,,,,,inactive,,,,,,,,,
O=C(O)/C=C\C(=O)O,inactive,inactive,inactive,inactive,inactive,inactive,inactive,inactive,inactive,inactive,inactive,,inactive,inactive,inactive,inactive,,,,
Cc1ccc2ccccc2c1C,inactive,inactive,inactive,,,,,,,,,,,,,,,,,
CC(C)(C)c1ccc(O)cc1,inactive,,inactive,,,,,,,,,,,55.8 µM (active) and 43.3 µM (active),,,,,,
CC[N+](C)(CC)CCOC(=O)C(O)(c1ccccc1)c1ccccc1,inactive,inactive,inactive,inactive,inactive,inactive,inactive,,inactive,inactive,inactive,inactive,inactive,inactive,inactive,inactive,inactive,inactive,inactive,inactive
COC(COC(N)=O)C1=C(N2CC2)C(=O)C(C)=C(N2CC2)C1=O (configuration not stated),inactive,,inactive,,,inactive,inactive,1.9 µM (active),0.0047 µM (active),0.841 µM (active),0.168 µM (active),inactive,7.5 µM (active),inactive,,13.3 µM (active),,inactive,,0.531 µM (active)
C#CC(C)(O)CC (configuration not stated),inactive,inactive,,inactive,inactive,,inactive,,inactive,,inactive,inactive,inactive,,,inactive,inactive,inactive,inactive,inactive
C[C@@H](CO)NC(=O)[C@@H]1C=C2c3cccc4[nH]cc(c34)C[C@H]2N(C)C1,inactive,,inactive,inactive,inactive,,inactive,,inactive,,inactive,inactive,inactive,9.44 µM (active),,inactive,,,,
CC(=O)O[C@H]1CC[C@H]2[C@@H]3CCC4=CC(=O)CCC4=C3C=C[C@]12C,,inactive,inactive,inactive,2.68 µM (active),inactive,inactive,,,inactive,inactive,inactive,inactive,inactive,inactive,inactive,,2.68 µM [inconclusive] (active),0.531 µM (active),inactive
c1cc2c(c(NC3=NCCN3)c1)CCCC2,inactive,inactive,inactive,inactive,inactive,inactive,inactive,inactive,,,,inactive,,inactive,inactive,,,,,
O=[N+]([O-])c1cc(I)c(O)c(I)c1,inactive,inactive,,,,,inactive,,,26.6 µM (active),21.1 µM (active),inactive,3.76 µM (active),13.3 µM (active),inactive,inactive,,,,
CN(C)CCCCCCN(C)C,inactive,inactive,inactive,inactive,inactive,inactive,inactive,inactive,inactive,inactive,inactive,,inactive,inactive,inactive,inactive,,,,
O=S(=O)(O)c1cc(O)ccc1O,,inactive,,inactive,inactive,inactive,inactive,inactive,inactive,inactive,inactive,,inactive,inactive,,inactive,,,,
CCOc1ccc2c3c1O[C@H]1[C@@H](O)C=C[C@H]4[C@@H](C2)N(C)CC[C@@]341,,inactive,inactive,inactive,inactive,inactive,inactive,inactive,inactive,,,inactive,inactive,inactive,inactive,inactive,inactive,inactive,inactive,inactive
CCC1(CC)C(=O)NC(=O)N(C)C1=O,inactive,inactive,inactive,inactive,inactive,,inactive,inactive,inactive,inactive,inactive,inactive,inactive,inactive,inactive,,inactive,inactive,inactive,inactive
CN=C1CN(O)C(c2ccccc2)=c2cc(Cl)ccc2=N1,,inactive,inactive,inactive,inactive,inactive,inactive,,inactive,inactive,inactive,inactive,inactive,,,,inactive,inactive,inactive,inactive
